# Test results published in paper PMC8384837, “Expanding the binding specificity for RNA recognition by a PUF domain”.
# Substitutions are numbered along the chain they refer to.
# Experiments:
# Test in all cases: yeast three-hybrid, YBZ-1, SC-Leu-His + 0.5 mM 3-AT, 4 days
# Conditions in all cases: tags: N-Gal4 AD-HA kept; label: inside an RPR1-promoter hybrid RNA with tandem MS2 sites; ssRNA
# [1] = target: PUM1 PUF domain R5-MRD (Homo sapiens, UniProt Q14671 828-1176, C1007M;Q1011D)
# Procedure, shortened: (§1)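 A centromeric plasmid in strain YBZ-1 co-expressed Pumilio-1 PUF domain libraries, randomized at the three base-contacting residues of each repeat, with matching RNA elements; the strain carries a LexA–MS2 coat fusion and a HIS3 reporter. After four days on SC-Leu (input) or SC-Leu-His + 0.5 mM 3-AT (selection), the repeat regions were PCR-amplified and Illumina-sequenced. The interaction score is the log change in variant frequency from input to selection, using log2 and a pseudocount of 1 where absent.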
# [2] = target: PUM1 PUF domain R5-LFS (Homo sapiens, UniProt Q14671 828-1176, C1007L;R1008F;Q1011S)
# Procedure, shortened: as §1
# [3] = target: PUM1 PUF domain R5-TGR (Homo sapiens, UniProt Q14671 828-1176, C1007T;R1008G;Q1011R)
# Procedure, shortened: as §1
# [4] = target: PUM1 PUF domain R5-RRA (Homo sapiens, UniProt Q14671 828-1176, C1007R;Q1011A)
# Procedure, shortened: as §1
# [5] = target: T1, PUM1 PUF domain R6-YRI (Homo sapiens, UniProt Q14671 828-1176, N1043Y;Y1044R;Q1047I)
# T1 sequence: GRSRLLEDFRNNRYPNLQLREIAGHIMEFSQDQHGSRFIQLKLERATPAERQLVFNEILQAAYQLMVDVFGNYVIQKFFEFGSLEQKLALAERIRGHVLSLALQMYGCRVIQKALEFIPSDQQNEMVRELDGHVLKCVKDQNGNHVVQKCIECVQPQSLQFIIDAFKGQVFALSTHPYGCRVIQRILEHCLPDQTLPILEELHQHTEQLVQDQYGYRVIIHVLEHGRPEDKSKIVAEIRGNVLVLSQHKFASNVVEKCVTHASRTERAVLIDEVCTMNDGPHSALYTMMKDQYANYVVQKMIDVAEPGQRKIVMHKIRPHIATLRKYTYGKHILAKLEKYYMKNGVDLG
# Procedure, shortened: as §1
# [6] = target: T2, PUM1 PUF domain R6-KWG (Homo sapiens, UniProt Q14671 828-1176, N1043K;Y1044W;Q1047G)
# T2 sequence: T1 sequence with Y216K, R217W, I220G
# Procedure, shortened: as §1
# [7] = target: T3, PUM1 PUF domain R6-SYR (Homo sapiens, UniProt Q14671 828-1176, N1043S;Q1047R)
# T3 sequence: T1 sequence with Y216S, R217Y, I220R
# Procedure, shortened: as §1
# [8] = target: PUM1 PUF domain R5-LYL (Homo sapiens, UniProt Q14671 828-1176, C1007L;R1008Y;Q1011L)
# Procedure, shortened: as §1
# [9] = target: PUM1 PUF domain R1-RFC (Homo sapiens, UniProt Q14671 828-1176, S863R;R864F;Q867C)
# Procedure, shortened: as §1
# [10] = target: PUM1 PUF domain R1-KWC (Homo sapiens, UniProt Q14671 828-1176, S863K;R864W;Q867C)
# Procedure, shortened: as §1
sequence,measurement,setting,value
GGCUAGAACUAGUGGAUCCCCCGGCGCCCGGCGGCUCGAGCCCGGGUAAGUGUUAAUAGUCUGCAUGCCGCCGGGCGCCAUGCCUGCAGGUCGACUCUAGAAAACAUG,binding signal,[1],2.48 log2 enrichment (interaction score)
same,binding signal,[2],1.78 log2 enrichment (interaction score)
GGCUAGAACUAGUGGAUCCCCCGGCGCCCGGCGGCUCGAGCCCGGGUAAGUGUCAAUAGUCUGCAUGCCGCCGGGCGCCAUGCCUGCAGGUCGACUCUAGAAAACAUG,binding signal,[3],5.8 log2 enrichment (interaction score)
same,binding signal,[4],4.67 log2 enrichment (interaction score)
GGCUAGAACUAGUGGAUCCCCCGGCGCCCGGCGGCUCGAGCCCGGGUAAGUGUGAAUAGUCUGCAUGCCGCCGGGCGCCAUGCCUGCAGGUCGACUCUAGAAAACAUG,binding signal,[4],1.09 log2 enrichment (interaction score)
same,binding signal,[2],1.48 log2 enrichment (interaction score)
GGCUAGAACUAGUGGAUCCCCCGGCGCCCGGCGGCUCGAGCCCGGGUAAGUGAAAAUAGUCUGCAUGCCGCCGGGCGCCAUGCCUGCAGGUCGACUCUAGAAAACAUG,binding signal,[5],3.61 log2 enrichment (interaction score)
same,binding signal,[6],5.8 log2 enrichment (interaction score)
GGCUAGAACUAGUGGAUCCCCCGGCGCCCGGCGGCUCGAGCCCGGGUAAGUGCAAAUAGUCUGCAUGCCGCCGGGCGCCAUGCCUGCAGGUCGACUCUAGAAAACAUG,binding signal,[7],6.87 log2 enrichment (interaction score)
GGCUAGAACUAGUGGAUCCCCCGGCGCCCGGCGGCUCGAGCCCGGGUAAGUGUAAAUAGUCUGCAUGCCGCCGGGCGCCAUGCCUGCAGGUCGACUCUAGAAAACAUG,binding signal,[1],2.65 log2 enrichment (interaction score)
same,binding signal,[4],1.06 log2 enrichment (interaction score)
same,binding signal,[2],2.29 log2 enrichment (interaction score)
same,binding signal,[7],6.46 log2 enrichment (interaction score)
same,binding signal,[8],2.85 log2 enrichment (interaction score)
GGCUAGAACUAGUGGAUCCCCCGGCGCCCGGCGGCUCGAGCCCGGGUAAGUGUAAAUCGUCUGCAUGCCGCCGGGCGCCAUGCCUGCAGGUCGACUCUAGAAAACAUG,binding signal,[9],3.46 log2 enrichment (interaction score)
GGCUAGAACUAGUGGAUCCCCCGGCGCCCGGCGGCUCGAGCCCGGGUAAGUGUAAAUUGUCUGCAUGCCGCCGGGCGCCAUGCCUGCAGGUCGACUCUAGAAAACAUG,binding signal,[10],3.86 log2 enrichment (interaction score)
